Rev-erbA mod: Rev-erb alpha (human) modulation; AID 1259318; activity, % at 10 µM; Rev-erbα–FITC-DNA binding, fluorescence polarization, 90 min; 370,000 tested, 0.79% active; P20393;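 active = activity above about 14%, limit read from the data; passing the limit was not always enough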;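 note: 0% = DMSO wells with 35 nM protein and 100% = DMSO wells with 750 nM protein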
PG9 binder: binds the HIV-1 gp120 antibody PG9 | AID 624416 | 360,000 tested, 0.43% active | TR-FRET gp120-PG9 antibody binding | inhibition, % at 6.7 µM; in the data active = inhibition above about 8.5%
V-ATPase pHluor: regulators of yeast V-ATPase proton transport. S. cerevisiae, pHLuorin cytosolic pH fluorescence. response, % at 10 µM. 350,000 tested, 0.37% active. AID 504577; in the data active = response mostly above about 7.3%, no sharp cut-off; inactive = mostly below about 5.4%; note: actives read high
GC-B act: GC-B (human) receptor activation. P20594. HEK293-GC-B cells, CNP EC30, cGMP TR-FRET; 0% at EC30 CNP, 100% saturating CNP. activation, % at 10 µM. 370,000 tested, 0.11% active;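 active = activation at 10 µM reaching about 35% in either raw or pattern-adjusted values, limit read from the data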
GC-A act: GC-A (human) enzyme activation; 370,000 tested, 0.14% active; activation, % at 10 µM; AID 1671463; HEK293 GC-A cells, cGMP TR-FRET, EC30 ANP; 0% at EC30 ANP, 100% saturating ANP; in the data active = activation above about 40%
Rev-erbA confirm: confirmation of modulators of human Rev-erb alpha DNA binding | shares compounds with Rev-erbA mod | Rev-erb alpha FITC-DNA binding, fluorescence polarization, 90 min | activation, % at 25 µM | 3,000 tested, 61% active | AID 1259319;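 active = activation at or above a set limit, or at least 3 SD above the negative control mean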;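 note: 0% = 35 nM protein with DMSO and 100% = 750 nM protein high control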
RORg DNA counter: counter-screen for Rev-erb alpha modulators: RORgamma DNA binding | shares compounds with Rev-erbA mod | purified RORgamma protein-FITC-DNA binding, fluorescence polarization | IC50, µM | 910 tested, 8% active;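 active = Compounds whose fitted half-maximal concentration for disrupting protein-DNA binding is below 10 micromolar; the record names Rev-erb in its text, so the target is in doubt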
An asterisk follows results filed as active. In the library only some 1.6% were active in any assay of this set; here they are far more common.

How did CCCCCn1c(=O)c(C(=O)Nc2ccccn2)c(O)c2ccccc21 do in these assays?
Rev-erbA mod: -0.7; PG9 binder: 0.9; V-ATPase pHluor: -0.1; GC-B act: 6.6; GC-A act: 1.6

How did CN(c1ccc(O)cc1)c1ccc([N+](=O)[O-])c2nonc12 do in these assays?
Rev-erbA mod: 25.1*; PG9 binder: -6.7; GC-B act: -3.5; GC-A act: -1.6; Rev-erbA confirm: 29.7*; RORg DNA counter: >40

Results for C[n+]1c(-c2ccccc2)c2cc(N)ccc2c2ccc(N)cc21 ?
Rev-erbA mod: -21.8; PG9 binder: -17.5; V-ATPase pHluor: 3.7; GC-B act: -14.2; GC-A act: -18.9

How did c1ccc(Cc2cnc(N3CCNCC3)nc2)cc1 do in these assays?
Rev-erbA mod: 6.0; PG9 binder: 2.3; GC-B act: 2.8; GC-A act: -2.8

Results for CN1CC(CNC(=O)OCc2ccccc2)CC2c3cccc4c3c(cn4C)CC21 (stereo not drawn) ?
Rev-erbA mod: 6.2

Results for CCCCOCCCN1C(C)=CC(=C2C(=O)NC(=S)NC2=O)C=C1C ?
Rev-erbA mod: 41.4*; PG9 binder: -1.1; V-ATPase pHluor: 7.2; GC-B act: 0.5; GC-A act: 22.4; Rev-erbA confirm: -1.7

How did CCCCCn1c(=O)c(C(=O)Nc2ccccc2)c(O)c2ccccc21 do in these assays?
Rev-erbA mod: 21.2*; PG9 binder: -2.6; V-ATPase pHluor: 0.8; GC-B act: 0.0; GC-A act: 5.7; Rev-erbA confirm: 4.3

Results for Cc1cc2c(C(F)(F)F)cc(=O)oc2c2c1NCCC2 ?
Rev-erbA mod: 17.3*; PG9 binder: 3.1; V-ATPase pHluor: -2.1; GC-B act: 7.6; GC-A act: 8.8; Rev-erbA confirm: 16.9*

Results for CN1C(=O)C(=Cc2ccc(N3CCCCCC3)o2)C(=O)N(C)C1=S ?
Rev-erbA mod: 38.7*; PG9 binder: -2.5; V-ATPase pHluor: -1.7; GC-B act: -3.2; GC-A act: 4.3; Rev-erbA confirm: 60.4*; RORg DNA counter: >40

Results for CCCCOC(=O)COc1cc(C)cc2oc(=O)c3c(c12)CCC3 ?
Rev-erbA mod: 26.1*; PG9 binder: -2.0; V-ATPase pHluor: -2.8; GC-B act: -6.2; GC-A act: -2.6; Rev-erbA confirm: 13.5

Results for CN1C(=O)C(=Cc2ccc(N3CCOCC3)o2)C(=O)N(C)C1=O ?
Rev-erbA mod: 40.7*; PG9 binder: -9.0; V-ATPase pHluor: -4.5; GC-B act: -6.1; GC-A act: -5.7; Rev-erbA confirm: 44.1*; RORg DNA counter: >40

How did O=[N+]([O-])c1ccc(NCc2ccccc2)c2nonc12 do in these assays?
Rev-erbA mod: 37.8*; PG9 binder: -3.5; GC-B act: -1.1; GC-A act: -1.2; Rev-erbA confirm: 52.4*; RORg DNA counter: 4.13*

What do the screens show for `COc1cccc(N=Nc2c(O)[nH]c(=S)[nH]c2=O)c1`?
Rev-erbA mod: 5.4; PG9 binder: -10.3; V-ATPase pHluor: 2.1; GC-B act: -7.4; GC-A act: -16.0

Results for O=c1[nH]c(=S)[nH]c(O)c1N=Nc1ccc2c(c1)OCCO2 ?
Rev-erbA mod: 30.4*; PG9 binder: -13.0; V-ATPase pHluor: 5.5; GC-B act: -15.1; GC-A act: -11.8; Rev-erbA confirm: 25.3*

What do the screens show for `O=c1[nH]c(=S)n(Cc2ccc(F)cc2)c(O)c1C=NCc1ccc2c(c1)OCO2`?
Rev-erbA mod: 25.1*; PG9 binder: 0.7; V-ATPase pHluor: -0.2; GC-B act: 2.0; GC-A act: 6.3; Rev-erbA confirm: 12.2

How did O=C(NCCN1CCC2(CC1)C(=O)NCN2c1ccccc1)c1ccc(F)c(F)c1 do in these assays?
Rev-erbA mod: 5.8; PG9 binder: -2.4; GC-B act: -11.3; GC-A act: -3.5

Results for O=C1NC(=S)SC1=Cc1ccc(N(CCCl)CCCl)cc1 ?
Rev-erbA mod: 23.6*; PG9 binder: -1.8; V-ATPase pHluor: 5.0; GC-B act: -3.5; GC-A act: -1.9; Rev-erbA confirm: 19.9*

Results for CC(C)(C)CC(C)(C)c1ccc(O)cc1 ?
Rev-erbA mod: 9.7

Results for CCCC(C)C1(CC)C(=O)N=C(S)NC1=O (stereo not drawn) ?
Rev-erbA mod: -3.5

Results for COc1ccc(N=Nc2c(O)[nH]c(=S)[nH]c2=O)cc1 ?
Rev-erbA mod: 26.7*; PG9 binder: -11.6; V-ATPase pHluor: -2.0; GC-B act: -10.9; GC-A act: -9.7; Rev-erbA confirm: 18.8*

How did O=C1NC(=O)N(c2ccc3c(c2)OCO3)C(=O)/C1=C\c1ccc(N2CCCCC2)o1 do in these assays?
Rev-erbA mod: 26.0*; PG9 binder: -7.9; V-ATPase pHluor: -0.9; GC-B act: 0.2; GC-A act: -1.3; Rev-erbA confirm: 25.7*

What do the screens show for `Cc1ccccc1N1C(=O)NC(=O)/C(=C/c2ccc(N3CCOCC3)o2)C1=O`?
Rev-erbA mod: 16.8; PG9 binder: -4.0; V-ATPase pHluor: -2.9; GC-B act: -3.1; GC-A act: 1.4

Results for O=c1n(Cl)c(=O)n(Cl)c(=O)n1Cl ?
Rev-erbA mod: -0.2

Results for CN(C)CCN=Cc1c(O)n(Cc2ccc3c(c2)OCO3)c(=S)[nH]c1=O ?
Rev-erbA mod: 3.7; PG9 binder: -0.5; V-ATPase pHluor: -0.6; GC-B act: 2.8; GC-A act: -4.2

How did C=C(C)C1CNC(C(=O)O)C1CC(=O)O (stereo not drawn) do in these assays?
Rev-erbA mod: -3.9

Results for CCCCCCn1c(=O)c(C(=O)Nc2cnccn2)c(O)c2ccccc21 ?
Rev-erbA mod: 13.6*; PG9 binder: -2.2; V-ATPase pHluor: 4.7; GC-B act: 0.6; GC-A act: 11.3; Rev-erbA confirm: 17.4

What do the screens show for `O=c1cc(C(F)(F)F)c2cc3c4c(c2o1)CCCN4CCC3`?
Rev-erbA mod: -0.3; PG9 binder: 1.9; V-ATPase pHluor: -1.3; GC-B act: 3.4; GC-A act: 6.9

Results for Nc1ccc2ccc3cccc[n+]3c2c1 ?
Rev-erbA mod: 127.3*; PG9 binder: 2.0; V-ATPase pHluor: -74.7; GC-B act: -2.6; GC-A act: 18.0; Rev-erbA confirm: 105.2*; RORg DNA counter: >40

Results for Cn1cc(Br)c(C(=O)Nc2ccc3c(C(F)(F)F)cc(=O)oc3c2)n1 ?
Rev-erbA mod: 15.1*; PG9 binder: 0.3; V-ATPase pHluor: -0.9; GC-B act: 3.1; GC-A act: -4.0; Rev-erbA confirm: 2.9
